Source: PubChem BioAssay
Activity calls are given as the source filed them. Unless noted, no rule for the calls is given here.

Assays:
[1] = compound effects on lung adenocarcinoma cell viability – A549, calcein-AM fluorescence, 48 h, basal, profiling panel (AID 1162); details: higher = more signal; also: test concentration not given here
[2] = compound effects on differentiated 3T3-L1 adipocyte viability – cell-based, 3T3-L1 adipocytes, calcein-AM fluorescence, 48 h, basal, profiling panel (AID 1163); details: 3T3-L1 adipocytes viability, higher = more signal; also: test concentration not given here
[3] = compound effects on hepatocellular carcinoma cell viability – HepG2, calcein-AM fluorescence, 48 h, basal, profiling panel (AID 1164); details: higher = more signal; also: test concentration not given here
[4] = compound effects on multiple myeloma cell viability – MM1S, calcein-AM fluorescence, 48 h, basal, profiling panel (AID 1165); details: higher = more signal;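 also: viability of MM1S multiple myeloma cells under basal unstimulated conditions; test concentration not given here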
[5] = calcein-AM signal in unstimulated myeloma cells – cell-based, calcein-AM fluorescence, 48 h, PK04 Diversity Set, profiling panel (AID 1166); details: RPMI8226 myeloma viability, higher = more signal;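 also: cells grown under basal conditions without added stimulus; test concentration not given here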
[6] = JC-1 mitochondrial signal, unstimulated HepG2 cells – cell-based, JC-1 fluorescence, 24 h, 100 nL compound, profiling panel (AID 1167); details: HepG2 mitochondrial potential, higher = more signal; also: test concentration not given here
[7] = JC-1 mitochondrial signal, unstimulated adipocytes – cell-based, JC-1 fluorescence, 3T3-L1 adipocytes, 24 h, 100 nL compound, profiling panel (AID 1168); details: JC-1 mitochondrial fluorescence, higher = more signal, called active from +8 up or from −8 down; also: test concentration not given here
[8] = JC-1 mitochondrial signal, unstimulated myeloma cells – cell-based, JC-1 fluorescence, RPMI8226, 24 h, 100 nL compound, profiling panel (AID 1169); details: JC-1 mitochondrial potential fluorescence, higher = more signal; also: test concentration not given here
[9] = JC-1 mitochondrial signal, unstimulated MM1S myeloma – cell-based, JC-1 fluorescence, 24 h, 100 nL compound, profiling panel (AID 1170); details: MM1S mitochondrial potential, higher = more signal; also: test concentration not given here
[10] = resazurin metabolic signal in A549 cells – cell-based, resazurin fluorescence, 24 h, PK04 Diversity Set, profiling panel (AID 1171); details: A549 viability, higher = more signal, called active from +8 up or from −8 down; also: test concentration not given here
[11] = resazurin metabolic signal in HepG2 cells – cell-based, resazurin fluorescence, 24 h, PK04 Diversity Set, profiling panel (AID 1172); details: HepG2 viability, higher = more signal; also: test concentration not given here
[12] = budding yeast growth changes without added modifier – OD600, strain BY4716, 24 h, basal condition, primary screen (AID 1173); details: S. cerevisiae BY4716 growth, OD600, 24 h; higher = more signal, called active from +8 up or from −8 down
[13] = viability profiling in MM1S myeloma cells – cell-based, resazurin fluorescence, basal, 24 h, PK04 Diversity Set, profiling panel (AID 1174); details: higher = more signal, called active from +8 up or from −8 down; also: test concentration not given here
[14] = target: Dihydroorotate dehydrogenase (quinone), mitochondrial (Plasmodium falciparum (isolate 3D7)) (UniProt Q08210); assay: inhibition of P. falciparum DHODH – biochemical, C-terminal His tag, absorbance 600 nm, primary screen (AID 1175); details: PfDHODH enzyme, DCIP absorbance 600 nm; higher = more signal, called active from +8 up or from −8 down;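 also: recombinant parasite enzyme with a five histidine tag at its C terminus; test concentration not given here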
Chain of Dihydroorotate dehydrogenase (quinone), mitochondrial (Plasmodium falciparum (isolate 3D7)) (Q08210 whole entry, looked up): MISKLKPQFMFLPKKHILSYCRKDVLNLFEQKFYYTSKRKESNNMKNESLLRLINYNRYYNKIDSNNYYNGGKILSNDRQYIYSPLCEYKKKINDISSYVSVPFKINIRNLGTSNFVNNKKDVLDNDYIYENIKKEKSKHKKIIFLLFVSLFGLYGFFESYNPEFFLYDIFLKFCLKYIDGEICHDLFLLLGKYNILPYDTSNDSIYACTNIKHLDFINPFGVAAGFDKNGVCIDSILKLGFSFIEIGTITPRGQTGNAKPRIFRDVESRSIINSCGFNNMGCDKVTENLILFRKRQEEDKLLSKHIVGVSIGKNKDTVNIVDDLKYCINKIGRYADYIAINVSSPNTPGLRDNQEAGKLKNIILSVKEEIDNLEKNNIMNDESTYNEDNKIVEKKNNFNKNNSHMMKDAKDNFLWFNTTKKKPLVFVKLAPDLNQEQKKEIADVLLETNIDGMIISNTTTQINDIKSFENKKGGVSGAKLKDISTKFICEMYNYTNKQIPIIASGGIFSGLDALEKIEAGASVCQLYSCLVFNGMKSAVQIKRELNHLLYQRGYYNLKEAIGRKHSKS

[15] = inhibition of PAO1 biofilm formation – strain PAO1, LB-PBS medium, absorbance 600 nm, primary screen (AID 1176); also: test concentration not given here; details: P. aeruginosa PAO1 growth/biofilm, A600, 12 h; higher = more signal
[16] = growth modulation of vineyard yeast isolate – strain RM11-1a, OD600, basal, 24 h, primary screen (AID 1177);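 also: cultures grown under basal conditions with no added stressor; test concentration not given here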; details: S. cerevisiae RM11-1a growth, OD600, 24 h; higher = more signal, called active from +8 up or from −8 down
[17] = growth of efflux-deficient E. coli DRC39 – strain DRC39, OD650, 24 h, E. coli filamentation inducers, primary screen (AID 1178);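 also: growth measured as culture turbidity by optical density at 650 nm; test concentration not given here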; details: E. coli DRC39 acrAB, higher = more signal, called active from +8 up or from −8 down
[18] = growth of efflux-deficient E. coli DRC39 – strain DRC39, OD650, 48 h, E. coli filamentation inducers, primary screen (AID 1179);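 also: screen aims at cell division blockers that make cells filament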; details: E. coli DRC39 delta-acrAB growth, higher = more signal, called active from +8 up or from −8 down
[19] = viability profiling in RPMI8226 myeloma cells – cell-based, resazurin fluorescence, basal, 24 h, PK04 Diversity Set, profiling panel (AID 1180); details: higher = more signal;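 also: RPMI8826 multiple myeloma cell line at 5000 cells per well; test concentration not given here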
[20] = target: E3 ubiquitin-protein ligase XIAP (Homo sapiens) (UniProt P98170); assay: small molecules binding XIAP protein – biophysical, small-molecule microarray, fluorescence 635 nm, primary screen (AID 1181); details: higher = more signal;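 also: score merges 667 nm emission and signal to noise over triplicate slides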
Chain of E3 ubiquitin-protein ligase XIAP (Homo sapiens) (P98170 whole entry, looked up): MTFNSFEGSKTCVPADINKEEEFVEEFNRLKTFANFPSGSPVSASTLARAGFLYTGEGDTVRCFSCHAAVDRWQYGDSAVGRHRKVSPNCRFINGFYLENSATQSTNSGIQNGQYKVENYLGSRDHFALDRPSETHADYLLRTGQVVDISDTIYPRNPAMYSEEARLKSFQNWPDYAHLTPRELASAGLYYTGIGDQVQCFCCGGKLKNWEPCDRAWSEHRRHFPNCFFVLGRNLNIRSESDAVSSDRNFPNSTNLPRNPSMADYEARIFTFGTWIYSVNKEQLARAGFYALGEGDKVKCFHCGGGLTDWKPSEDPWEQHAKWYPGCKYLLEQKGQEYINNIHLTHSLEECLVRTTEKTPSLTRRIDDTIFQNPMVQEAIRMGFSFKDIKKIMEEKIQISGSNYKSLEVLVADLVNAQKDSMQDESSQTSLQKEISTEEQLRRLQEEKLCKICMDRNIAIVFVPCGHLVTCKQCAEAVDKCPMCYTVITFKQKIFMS

Compound | z-score [1] | z-score [2] | z-score [3] | z-score [4] | z-score [5] | z-score [6] | z-score [7] | z-score [8] | z-score [9] | z-score [10] | z-score [11] | z-score [12] | z-score [13] | composite z-score [14] | z-score [15] | z-score [16] | z-score [17] | z-score [18] | z-score [19] | composite z-score [20]
C=CC[C@H](OC(=O)Nc1ccc(SC)cc1)c1ccc(O)c2ccccc12 | -2.22 | -0.162 | -3.05 | -2.74 | -4.21 | -3.26 | 0.41 (inactive) | -1.02 | -2.09 | -1.24 (inactive) | -1.26 | -16.6 (active) | -6.71 (inactive) | -6.87 (inactive) | 1.44 (inactive) | -20.3 (active) | -0.146 (inactive) | -0.772 (inactive) | -5.02 | 0.104
O=C1OCCC=C[C@H]2OC34C=CCN(c5ccc6ccccc6c5)C(=O)[C@H]3N(CCCO)C(=O)[C@@H]4C12 (stereo not given in full) | 0.167 | 1.41 | -0.16 | 0.441 | -0.556 | -0.458 | 0.241 (inactive) | -0.0315 | -0.89 | -0.391 (inactive) | -0.0412 | -0.129 (inactive) | -0.284 (inactive) | -0.286 (inactive) | -0.385 (inactive) | 0.393 (inactive) | -0.127 (inactive) | -0.611 (inactive) | -0.496 | 0.158
CC(C)[Si]1(C(C)C)OCc2cc(C3CC3)nc(-c3ccc(Oc4ccccc4)cc3)c21 | 1.25 | 0.676 | 0.468 | -0.795 | -1.94 | -2.33 | 0.138 (inactive) | -0.989 | 0.196 | 2.94 (inactive) | 0.467 | 1.64 (inactive) | 1.03 (inactive) | 0.483 (inactive) | 0.173 (inactive) | 2.12 (inactive) | 0.362 (inactive) | 0.0518 (inactive) | -0.497 | -0.299
CC(C)N1CC=CC23O[C@@H]4C=CCCOC(=O)C4[C@H]2C(=O)N(CCCO)[C@@H]3C1=O (stereo not given in full) | -0.726 | 1.36 | 0.292 | 0.756 | -0.457 | -0.568 | 0.128 (inactive) | -0.303 | -0.438 | 0.446 (inactive) | 1.12 | -0.951 (inactive) | 0.348 (inactive) | -0.926 (inactive) | -0.276 (inactive) | 0.0977 (inactive) | -0.463 (inactive) | 0.32 (inactive) | -0.114 | 0.152
Cc1ccc(S[C@]2(C(=O)NCCN3CCOCC3)CC(=O)N(Cc3ccccc3Cl)[C@@H]2c2ccc(CO)cc2I)cc1 | 0.932 | -0.0217 | 0.995 | -1.62 | -3.01 | 1.53 | -0.272 (inactive) | -0.151 | -1.87 | -0.817 (inactive) | 0.466 | -3.6 (inactive) | -2.72 (inactive) | -0.576 (inactive) | 0.379 (inactive) | -1.66 (inactive) | 0.392 (inactive) | 0.475 (inactive) | -1.7 | -0.259
[N-]=[N+]=NCc1ccccc1[C@@H]1OC(c2ccc(OCCCO)cc2)=N[C@]1(CCS(=O)(=O)c1ccccc1)C(=O)O | 0.338 | -0.801 | 1.05 | 0.078 | -0.206 | -1.69 | -1.02 (inactive) | -0.178 | -1.39 | -0.216 (inactive) | -0.274 | -0.577 (inactive) | -0.906 (inactive) | 0.456 (inactive) | -0.0583 (inactive) | 0.275 (inactive) | -0.447 (inactive) | 0.0549 (inactive) | -1.4 | 0.0537
CCOC(=O)C[C@H]1[C@H](OC(=O)c2ccc(C(=O)c3ccccc3)cc2)[C@@H](NC(=O)CC(C)C)c2cc(OCCCO)ccc2N1C(=O)c1ccccc1 | -1.43 | -0.408 | -0.0606 | 0.0631 | -1.11 | 1.49 | 0.275 (inactive) | 0.52 | 0.242 | 0.256 (inactive) | -0.358 | 0.325 (inactive) | 0.0303 (inactive) | -0.235 (inactive) | 0.714 (inactive) | -0.0649 (inactive) | -0.794 (inactive) | -0.717 (inactive) | -0.281 | -0.0773
CCOC(=O)C[C@H]1[C@H](OC(=O)c2ccc(-c3ccccc3)cc2)[C@@H](NC(=O)CC(C)C)c2cc(OCCCO)ccc2N1C(=O)c1ccc2ccccc2n1 | 1.37 | 0.556 | 0.627 | 0.139 | 0.0627 | 1.66 | 1.47 (inactive) | -0.233 | -0.411 | 0.713 (inactive) | 1 | -0.677 (inactive) | 0.722 (inactive) | -1.31 (inactive) | -0.382 (inactive) | -0.248 (inactive) | 0.102 (inactive) | 0.327 (inactive) | 0.517 | -0.134
[N-]=[N+]=Nc1ccccc1C[C@]1(C(=O)O)COC(c2ccc(OCCCO)cc2)=N1 | -0.118 | 0.909 | 0.215 | -0.0932 | -0.747 | -0.253 | -1.19 (inactive) | -0.329 | 0.529 | -0.98 (inactive) | -0.365 | -0.231 (inactive) | 0.037 (inactive) | 1.04 (inactive) | 0.0254 (inactive) | 0.212 (inactive) | 0.438 (inactive) | -0.8 (inactive) | 0.404 | 0.245
